Common to all, as to format: functional
Assay [1] relates to Plasmodium falciparum. In words: GSK_TCMDC: Inhibition of Plasmodium falciparum 3D7 in whole red blood cells, using parasite LDH activity as an index of growth. Test compounds present at 2uM.
For assay [2], the system named is Plasmodium falciparum. In words: GSK_TCMDC: Inhibition of Plasmodium falciparum Dd2 in whole red blood cells, using parasite LDH activity as an index of growth. Test compounds present at 2uM.
A further assay has as its system HepG2. In words: GSK_TCMDC: Percent inhibition of human HepG2 cell line. Test compounds present at 10uM.

For the compound `COc1ccc2[nH]c(C)cc(=NN=Cc3ccccc3)c2c1`, the results for the Inhibition with Plasmodium falciparum [1], with Plasmodium falciparum [2] and in the assay with HepG2 were 80%, 6% and 4%, respectively.
As for `CCc1c(C)nc(-n2nc(C)cc2NC(=O)CCc2ccccc2)[nH]c1=O`, the figures for the Inhibition with Plasmodium falciparum [1], in the assay with Plasmodium falciparum [2] and in the assay on HepG2 were 97%, 97% and 48%, respectively.
`CCNc1cc(C(=O)N[C@@H](Cc2ccccc2)[C@H](O)CNC23CCC(CC2)CC3)cc(N2CCCCS2(=O)=O)c1.Cl`: the Inhibition amounted to 99% with Plasmodium falciparum [1], 98% with Plasmodium falciparum [2] and 10% with HepG2.
Taken in the same sequence, the figures for `COc1cccc(-c2cc(C(=O)Nc3cc(Oc4ccc(O)cc4)cc([N+](=O)[O-])c3)on2)c1` were 89%, 30% and 16%.
Consider `O=C(CSc1nc(-c2ccccc2Cl)ns1)Nc1cccc(Cl)c1`, for which the figures for the Inhibition in the assay on Plasmodium falciparum [1], with Plasmodium falciparum [2] and in the assay on HepG2 were 96%, 89% and 0%, respectively.
Consider `Cc1c(C(=O)Nc2cc(Sc3ccc(F)cc3)cc([N+](=O)[O-])c2)sc2ncn(Cc3ccccc3F)c(=O)c12`, for which the Inhibition in the assay with Plasmodium falciparum [1] is given as 98%; with Plasmodium falciparum [2], 45%; in the assay with HepG2, 2%.
`CC(C)NCc1ccc(-c2ccc(-c3nc4cc(C(F)(F)F)ccc4[nH]3)s2)cc1.O=C(O)C(F)(F)F`: the Inhibition stood at 100% in the assay with Plasmodium falciparum [1], 94% in the assay on Plasmodium falciparum [2] and 30% in the assay on HepG2.
In the case of `Cc1ccccc1N1CCN(c2ccc(C(=O)Nc3ccccc3)cn2)CC1.O=C(O)C(F)(F)F`, the Inhibition was found to be 95% in the assay with Plasmodium falciparum [1], 69% with Plasmodium falciparum [2] and 44% with HepG2.
Taken in the same sequence, the figures for `CCCNCc1ccc(-c2ccc(CN(Cc3cnc(C)cn3)C(=O)c3nn(-c4ccccc4)nc3C)cc2)nc1.O=C(O)C(F)(F)F` were 99%, 49% and 22%.
For `Br.CC1(C)NC(N)=NC(=N)N1OCCSCCON1C(=N)N=C(N)NC1(C)C`, in that order: 95%, 81% and 34%.
As to `OC(CNC1CCCCC1)Cn1c2ccc(Br)cc2c2cc(Br)ccc21` (stereo not given), the Inhibition in the assay with Plasmodium falciparum [1] came to 98%; in the assay with Plasmodium falciparum [2], 100%; in the assay on HepG2 it was 10%.
In the case of `COc1cc(OC)c(OC)cc1C=NN=c1cc(C)[nH]c2ccccc12`, the figures for the Inhibition in the assay with Plasmodium falciparum [1], with Plasmodium falciparum [2] and in the assay with HepG2 were 100%, 95% and 5%, respectively.
For `O=C(/C=C/c1ccc(Cl)c(Cl)c1)NC1CCC(CN2CCC(c3cc4ccccc4[nH]3)CC2)CC1` (stereo not given), in that order: 96%, 0% and 19%.
With `O=C(Nc1ccc2c(c1)CCN2C1CCN(Cc2ccc(F)cc2Cl)C1)c1ccco1` (stereo not given), the Inhibition in the assay on Plasmodium falciparum [1] worked out at 97%; with Plasmodium falciparum [2] it was 96%; in the assay on HepG2, 4%.
For `CCCNC(=O)c1cncc(-c2cccc(CNC3Cc4ccccc4C3)c2)c1.O=C(O)C(F)(F)F`, in that order: 100%, 2% and 0%.
Taken in the same sequence, the figures for `COc1cc2c(cc1C(F)(F)F)N(C(=O)Nc1cc(OC(F)(F)F)cc(-c3cccnc3)c1)CC2` were 100%, 49% and 55%.
Taken in the same sequence, the figures for `COc1cc2nc(N3CCC(CNC(=O)/C=C/c4cccc(C)c4)CC3)nc(N)c2cc1OC` were 100%, 68% and 16%.
With `NCCNS(=O)(=O)c1ccc(-c2ccnc3[nH]c(-c4ccncc4)cc23)cc1.O=C(O)C(F)(F)F`, the Inhibition in the assay on Plasmodium falciparum [1] worked out at 96%; with Plasmodium falciparum [2], 95%; in the assay on HepG2, 0%.
Taken in the same sequence, the figures for `O=C(NCC1CCC(C(=O)NCCN2CCCCC2)CC1)c1ccc(O)c(-c2ccc(Cl)c(Cl)c2)c1` (stereo not given) were 91%, 22% and 0%.
For `Cc1[nH]c(C)c(-c2ccc(Oc3ccc(F)cc3)cc2)c(=O)c1Cl`, in that order: 99%, 98% and 14%.

What is called Inhibition is the percentage by which the read-out fell short of the control. A lower Inhibition goes with little suppression.

Source of the values: ChEMBL document CHEMBL1157539, “Thousands of chemical starting points for antimalarial lead identification” (Nature, 2010).
